Results filed as inconclusive are left out. Calls of active or inactive are those of the source. Unless noted, the call rests on the fitted dose curve; in most records, active means well fitted curve in the direction sought with a large enough effect in the repeat runs; inconclusive means weak or mixed curves; inactive means no such curve, though single readings can be large; an effect the other way counts as inactive or inconclusive.
Assays:
[1] = qHTS assay to identify aromatase inhibitors - cell viability counter screen (AID 743084);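 further: cells stimulated with testosterone during compound exposure; nearly all actives have a fitted effect of over 55% in size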
[2] = target: Aryl hydrocarbon receptor (Homo sapiens) (UniProt P35869); assay: qHTS assay to identify small molecule that activate the aryl hydrocarbon receptor (AhR) signaling pathway (AID 743085);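 further: HG2L7.5c1 human HepG2 liver cells with stably integrated DRE-driven firefly reporter; series mostly up to about 70 µM; nearly all actives have a fitted effect of over 15% in size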
Aryl hydrocarbon receptor (Homo sapiens), sequence (P35869 whole entry, looked up): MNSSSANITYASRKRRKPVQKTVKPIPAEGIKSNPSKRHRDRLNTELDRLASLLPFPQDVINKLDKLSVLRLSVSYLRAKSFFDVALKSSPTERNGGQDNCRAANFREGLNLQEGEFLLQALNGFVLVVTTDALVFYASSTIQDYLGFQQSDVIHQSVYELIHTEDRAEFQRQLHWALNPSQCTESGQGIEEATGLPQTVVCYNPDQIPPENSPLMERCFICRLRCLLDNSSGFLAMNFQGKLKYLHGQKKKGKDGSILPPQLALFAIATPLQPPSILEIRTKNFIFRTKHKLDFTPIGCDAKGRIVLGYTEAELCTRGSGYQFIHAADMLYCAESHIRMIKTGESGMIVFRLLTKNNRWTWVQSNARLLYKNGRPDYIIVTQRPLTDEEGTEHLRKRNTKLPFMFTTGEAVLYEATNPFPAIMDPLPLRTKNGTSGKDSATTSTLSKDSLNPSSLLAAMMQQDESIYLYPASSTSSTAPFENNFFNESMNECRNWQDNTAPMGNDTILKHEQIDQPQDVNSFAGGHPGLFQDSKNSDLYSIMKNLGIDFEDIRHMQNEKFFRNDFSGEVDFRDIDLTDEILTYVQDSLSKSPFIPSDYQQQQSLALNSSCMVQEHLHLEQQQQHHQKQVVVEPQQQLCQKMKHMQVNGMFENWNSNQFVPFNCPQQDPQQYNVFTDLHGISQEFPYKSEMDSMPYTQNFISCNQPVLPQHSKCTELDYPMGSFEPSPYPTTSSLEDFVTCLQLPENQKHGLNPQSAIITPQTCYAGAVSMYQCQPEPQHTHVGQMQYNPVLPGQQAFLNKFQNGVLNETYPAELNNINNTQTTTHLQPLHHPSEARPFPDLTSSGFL
How it was run: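 A multiplexed format paired cell viability (CellTiter-Fluor fluorescence) with AhR-dependent luciferase output (ONE-Glo luminescence) in the same wells of HepG2 DRE-luc cells after 24 h compound exposure at 37C.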

[3] = target: Peroxisome proliferator-activated receptor gamma (Homo sapiens) (UniProt P37231); assay: qHTS assay to identify small molecule agonists of the peroxisome proliferator-activated receptor gamma (PPARg) signaling pathway (AID 743094; active means well fitted activation curve with a large enough effect in the signal ratio in the repeat runs, not every such curve was filed as active; the % refers to the signal ratio)
Peroxisome proliferator-activated receptor gamma (Homo sapiens), sequence (P37231 whole entry, looked up): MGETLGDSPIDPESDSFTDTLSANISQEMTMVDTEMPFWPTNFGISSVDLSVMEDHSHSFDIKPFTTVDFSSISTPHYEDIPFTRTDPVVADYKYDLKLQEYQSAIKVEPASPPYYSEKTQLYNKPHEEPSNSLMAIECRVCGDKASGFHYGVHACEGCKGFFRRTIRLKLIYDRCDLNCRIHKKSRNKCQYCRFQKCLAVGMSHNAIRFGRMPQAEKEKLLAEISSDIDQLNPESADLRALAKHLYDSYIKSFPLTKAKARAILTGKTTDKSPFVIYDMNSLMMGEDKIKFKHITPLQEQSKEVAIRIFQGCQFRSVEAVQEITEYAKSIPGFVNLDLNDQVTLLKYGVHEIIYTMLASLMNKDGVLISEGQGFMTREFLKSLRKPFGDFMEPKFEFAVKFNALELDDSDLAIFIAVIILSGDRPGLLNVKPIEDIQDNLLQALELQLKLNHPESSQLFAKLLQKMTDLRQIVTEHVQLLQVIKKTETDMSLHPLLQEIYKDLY
How it was run: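 Agonism was assessed in a beta-lactamase reporter system, HEK293H cells with a stably integrated UAS-bla construct under PPARg control; the 17 h treatment at 37C preceded a 1 h room-temperature FRET substrate read.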

[4] = qHTS assay for small molecule agonists of the antioxidant response element (ARE) signaling pathway (AID 743202; active means well fitted activation curve with a large enough effect in the signal ratio in the repeat runs, not every such curve was filed as active; the % refers to the signal ratio)
How it was run: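 Beta-lactamase reporter activity, read as fluorescence intensity, reflects ARE/Nrf2 pathway induction in HepG2 cells after 16 h compound exposure at 37 C; substrate loading was 2 h at room temperature.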

[5] = qHTS assay for small molecule agonists of the antioxidant response element (ARE) signaling pathway - cell viability counter screen (AID 743203; calls by dose curve; further: nearly all actives have a fitted effect of over 55% in size)
How it was run: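 ATP content via CellTiter-Glo luminescence served as the viability measure. Cells: ARE-bla HepG2, 2,000 per well. Exposure: 16 hrs, 37C/5% CO2.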

[6] = qHTS assay for small molecule activators of the heat shock response signaling pathway - cell viability counter screen (AID 743209); further: nearly all actives have a fitted effect of over 50% in size
How it was run: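 Compounds dissolved in DMSO were added to overnight-plated HSE-bla HeLa cells and left 5 h at 37 C. Cell viability was quantified by luminescence using CellTiter-Glo.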

[7] = qHTS assay for small molecule activators of the heat shock response signaling pathway (AID 743210; active means well fitted activation curve with a large enough effect in the signal ratio in the repeat runs, with a control signal flat, not every such curve was filed as active; the % refers to the signal ratio;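 further: HeLa cells with beta-lactamase reporter driven by heat shock elements; series mostly up to about 63 µM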)
How it was run: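 Fluorescence from a cleaved B/G FRET substrate (2.5 h, room temp) reports HSE-driven beta-lactamase in HeLa cells treated 5 h at 37 C with DMSO-dissolved compounds.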

[8] = qHTS assay to identify small molecule agonists of the peroxisome proliferator-activated receptor delta (PPARd) signaling pathway - cell viability counter screen (AID 743211); further: nearly all actives have a fitted effect of over 55% in size
How it was run: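 Tox21 library compounds, delivered in DMSO, were incubated 17 h with PPARd-bla HEK293H cells; cytotoxicity was taken from CellTiter-Glo luminescence read 30 min after reagent addition.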

[9] = target: Peroxisome proliferator-activated receptor delta (Homo sapiens) (UniProt Q03181); assay: qHTS assay to identify small molecule agonists of the peroxisome proliferator-activated receptor delta (PPARd) signaling pathway (AID 743212; calls by dose curve)
Peroxisome proliferator-activated receptor delta (Homo sapiens), sequence (Q03181 whole entry, looked up): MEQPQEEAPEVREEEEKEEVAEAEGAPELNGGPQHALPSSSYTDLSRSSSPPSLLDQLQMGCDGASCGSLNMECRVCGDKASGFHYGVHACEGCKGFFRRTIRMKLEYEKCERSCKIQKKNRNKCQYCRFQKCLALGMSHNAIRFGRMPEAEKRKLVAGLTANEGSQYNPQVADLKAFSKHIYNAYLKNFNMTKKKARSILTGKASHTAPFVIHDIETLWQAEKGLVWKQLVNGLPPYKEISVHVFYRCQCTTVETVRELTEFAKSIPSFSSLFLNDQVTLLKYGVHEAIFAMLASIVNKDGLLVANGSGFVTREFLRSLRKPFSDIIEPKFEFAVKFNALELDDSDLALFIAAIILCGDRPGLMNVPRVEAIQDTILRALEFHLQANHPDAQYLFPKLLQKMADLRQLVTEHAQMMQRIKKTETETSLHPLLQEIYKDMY
How it was run: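 Steps: seed PPARd-bla HEK293H cells; incubate 5 h, 37 C, 5% CO2; add compounds in DMSO; incubate, 37 C; add LiveBLAzer B/G FRET substrate; hold 2 h at room temperature; measure fluorescence.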

[10] = qHTS assay to identify small molecule antagonists of the peroxisome proliferator-activated receptor delta (PPARd) signaling pathway - cell viability counter screen (AID 743213); further: nearly all actives have a fitted effect of over 50% in size
How it was run: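 PPARd-bla HEK293H cells (3000/well) got compound plus 300 nM L165041 agonist for 17 h at 37 C. Viability in the same wells came from CellTiter-Glo luminescence after 30 min at room temperature.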

[11] = target: Bile acid receptor (Homo sapiens) (UniProt Q96RI1); assay: qHTS assay to identify small molecule antagonists of the farnesoid-X-receptor (FXR) signaling pathway (AID 743217; active means well fitted inhibition curve with a large enough effect in the signal ratio in the repeat runs, not every such curve was filed as active; the % refers to the signal ratio)
Bile acid receptor (Homo sapiens), sequence (Q96RI1 whole entry, looked up): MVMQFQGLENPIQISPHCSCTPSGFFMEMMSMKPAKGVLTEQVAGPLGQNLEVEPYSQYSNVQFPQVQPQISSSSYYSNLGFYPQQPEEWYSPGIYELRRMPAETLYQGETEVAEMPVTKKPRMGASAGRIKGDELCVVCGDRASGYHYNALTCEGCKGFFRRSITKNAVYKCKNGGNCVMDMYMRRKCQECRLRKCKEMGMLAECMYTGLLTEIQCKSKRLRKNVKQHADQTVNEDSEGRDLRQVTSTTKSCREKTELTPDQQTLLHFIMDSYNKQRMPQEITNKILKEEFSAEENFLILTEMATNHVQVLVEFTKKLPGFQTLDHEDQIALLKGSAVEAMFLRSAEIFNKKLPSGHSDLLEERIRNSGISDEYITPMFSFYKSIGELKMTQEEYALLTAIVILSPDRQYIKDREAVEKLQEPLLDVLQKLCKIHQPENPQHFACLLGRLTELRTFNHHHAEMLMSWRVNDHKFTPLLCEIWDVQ
How it was run: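 Test compounds are pin-transferred onto FXR-bla HEK 293T cells, then chenodeoxycholic acid is added at 50 uM final. After 16 h at 37 °C, LiveBLAzer B/G substrate is applied for 2 h at room temperature and fluorescence read.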

[12] = qHTS assay to identify small molecule agonists of the farnesoid-X-receptor (FXR) signaling pathway - cell viability counter screen (AID 743218); further: nearly all actives have a fitted effect of over 45% in size
How it was run: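 Quantitative HTS counter screen measuring ATP-based viability via CellTiter-Glo luminescence in HEK 293T cells carrying a UAS-driven beta-lactamase reporter, after 16 h compound exposure at 37 C.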

[13] = target: Bile acid receptor (Homo sapiens) (UniProt Q96RI1); assay: qHTS assay to identify small molecule agonists of the farnesoid-X-receptor (FXR) signaling pathway (AID 743220; active means well fitted activation curve with a large enough effect in the signal ratio in the repeat runs, not every such curve was filed as active; the % refers to the signal ratio)
How it was run: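 FXR-UAS-bla HEK 293T cells carrying a UAS-driven beta-lactamase reporter were plated for 5 h at 37C/5% CO2, then exposed to DMSO-dissolved Tox21 10K compounds for 16 h at 37C. A LiveBLAzer B/G FRET substrate was loaded for 2 h at room temperature before fluorescence reading.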

[14] = qHTS assay to identify small molecule antagonists of the farnesoid-X-receptor (FXR) signaling pathway - cell viability counter screen (AID 743221; active means well fitted cell-killing curve with a large enough effect in the repeat runs, not every such curve was filed as active; further: nearly all actives have a fitted effect of over 50% in size)
How it was run: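 Cytotoxicity is taken from ATP luminescence (CellTiter-Glo, 30 min, room temperature) in FXR-bla HEK 293T cells previously incubated 16 h at 37 C with compound and chenodeoxycholic acid at 50 uM final.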

[15] = qHTS assay to identify small molecule antagonists of the peroxisome proliferator-activated receptor gamma (PPARg) signaling pathway - cell viability counter screen (AID 743194); further: nearly all actives have a fitted effect of over 55% in size
How it was run: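 Viability was measured as CellTiter-Glo luminescence in GeneBLAzer PPARg UAS-bla HEK293H cells. These cells had been exposed 17 h at 37 C to compounds together with rosiglitazone at 50 nM final, with the beta-lactamase readout taken in the same wells.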

[16] = target: Peroxisome proliferator-activated receptor delta (Homo sapiens) (UniProt Q03181); assay: qHTS assay to identify small molecule antagonists of the peroxisome proliferator-activated receptor delta (PPARd) signaling pathway (AID 743215; active means well fitted inhibition curve with a large enough effect in the signal ratio in the repeat runs, not every such curve was filed as active; the % refers to the signal ratio;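 further: cells stimulated with agonist L165041 at 300 nM final during compound exposure; series mostly up to about 62 µM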)
How it was run: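 Here, a reporter line (HEK293H, beta-lactamase under a UAS) measures PPARd signaling. Compounds are tested against agonist L165041 at 300 nM final concentration over 17 h at 37 C, with fluorescence read after substrate.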

[17] = target: Vitamin D3 receptor (Homo sapiens) (UniProt P11473); assay: qHTS assay to identify small molecule antagonists of the vitamin D receptor (VDR) signaling pathway (AID 743223; active means well fitted inhibition curve with a large enough effect in the signal ratio in the repeat runs, not every such curve was filed as active; the % refers to the signal ratio)
Vitamin D3 receptor (Homo sapiens), sequence (P11473 whole entry, looked up): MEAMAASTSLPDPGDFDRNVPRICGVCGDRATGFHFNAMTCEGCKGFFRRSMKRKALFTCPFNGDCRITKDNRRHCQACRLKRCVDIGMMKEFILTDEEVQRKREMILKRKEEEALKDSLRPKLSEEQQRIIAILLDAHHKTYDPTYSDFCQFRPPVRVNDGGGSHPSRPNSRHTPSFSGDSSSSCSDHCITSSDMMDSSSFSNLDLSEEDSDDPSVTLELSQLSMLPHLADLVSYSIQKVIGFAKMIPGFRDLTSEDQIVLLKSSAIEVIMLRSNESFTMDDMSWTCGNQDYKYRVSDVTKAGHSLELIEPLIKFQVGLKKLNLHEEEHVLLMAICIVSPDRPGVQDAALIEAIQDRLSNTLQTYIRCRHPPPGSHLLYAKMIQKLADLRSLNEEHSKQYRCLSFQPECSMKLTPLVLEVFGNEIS
How it was run: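 Quantitative HTS in VDR-bla reporter cells stimulated with 1alpha,25-dihydroxyvitamin D3, 3 nM final. Compound exposure 16 h, 37C, 5% CO2. Read-out: beta-lactamase FRET substrate fluorescence, 2 h RT.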

[18] = target: Peroxisome proliferator-activated receptor gamma (Homo sapiens) (UniProt P37231); assay: qHTS assay to identify small molecule antagonists of the peroxisome proliferator-activated receptor gamma (PPARg) signaling pathway (AID 743191; calls by dose curve; further: series mostly up to about 63 µM; nearly all actives have a fitted effect of over 30% in size)
How it was run: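 Beta-lactamase reporter under UAS control in HEK293H PPARg-bla cells; compound treatment 17 h at 37C. Read-out: fluorescence intensity after 1 h room-temperature incubation with LiveBLAzer B/G FRET substrate.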

[19] = target: Vitamin D3 receptor (Homo sapiens) (UniProt P11473); assay: qHTS assay to identify small molecule agonists of the vitamin D receptor (VDR) signaling pathway (AID 743222; calls by dose curve)
How it was run: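 Tox21 cell reporter format: VDR-bla line, 16 h compound exposure in 5% CO2 at 37C, then fluorescence intensity after 2 h with LiveBLAzer B/G FRET substrate.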

[20] = qHTS assay to identify small molecule that activate the aryl hydrocarbon receptor (AhR) signaling pathway - cell viability counter screen (AID 743086);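 further: HepG2 liver cells carrying the AhR DRE luciferase reporter; series mostly up to about 70 µM; nearly all actives have a fitted effect of over 45% in size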
How it was run: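 Cytotoxicity counter screen: CellTiter-Fluor signal (30 min, 37 C) in 4000 HepG2 cells/well carrying the DRE-luciferase reporter, following 24 h compound exposure at 37 C.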

Measured: Potency

Nc1nc2c(ncn2CCC(CO)CO)c(=O)[nH]1
not listed: [15] | [16] | [17] | [18] | [19] | [20]
inactive: all other assays above

CCCCCCCCCCCCCCCCCCOCC(O)CO (stereo not drawn)
not listed: [11] | [13] | [18] | [19] | [20]
inactive: all other assays above

OCC(O)[C@@H](O)[C@H](O)[C@H](O)CO[C@H]1O[C@H](CO)[C@@H](O)[C@H](O)[C@H]1O (stereo partly drawn)
not listed: [11] | [13] | [17] | [18] | [19] | [20]
inactive: all other assays above

CSc1ccc(C=O)cc1
not listed: [11] | [12] | [13] | [15] | [20]
inactive: all other assays above

CC(C)COC(=O)c1ccccc1O
not listed: [2] | [11] | [12] | [13]
inactive: all other assays above

COc1cc(O)cc(O)c1
not listed: [2] | [4] | [7] | [18]
inactive: all other assays above

CC(C)[N+](C)(C)CC(O)COc1cccc2ccccc12 (stereo not drawn)
not listed: [4] | [11] | [12] | [13] | [17] | [19] | [20]
inactive: all other assays above

NC(=O)c1ncn([C@@H]2O[C@H](CO)[C@@H](O)[C@H]2O)c1O
not listed: [4] | [7] | [11] | [17] | [18] | [19] | [20]
inactive: all other assays above

Oc1cc(O)c2c(c1)O[C@H](c1ccc(O)c(O)c1)[C@H](O)C2
not listed: [4] | [11] | [13] | [14] | [15] | [20]
inactive: all other assays above

CC(C)(O)C(=O)c1ccc(OCCO)cc1
inactive: [1] | [2] | [3] | [4] | [5] | [6] | [7] | [8] | [9] | [10] | [14]

c1ccc(CCCc2ccccn2)cc1
not listed: [2] | [4] | [9] | [16] | [17] | [18]
inactive: all other assays above

CCCC(=O)O[C@]1(C(=O)CCl)[C@@H](C)C[C@H]2[C@@H]3CCC4=CC(=O)C=C[C@]4(C)[C@@]3(F)C(=O)C[C@@]21C
not listed: [2] | [4] | [6] | [17] | [18] | [19]
inactive: all other assays above

COc1cccc(Br)c1
not listed: [11] | [12] | [13] | [17] | [18] | [20]
inactive: all other assays above

CCOC(=O)[C@H](CCc1ccccc1)N[C@@H](C)C(=O)N1CCC[C@H]1C(=O)O
not listed: [4] | [8] | [10] | [13] | [17] | [18] | [20]
inactive: all other assays above

COCc1ccc(COC)cc1
not listed: [9] | [19] | [20]
inactive: all other assays above

CCCCN(CCO)CCO
not listed: [9] | [11] | [12] | [13] | [16] | [18] | [19] | [20]
inactive: all other assays above

NC(=O)Nc1nc2ccccc2[nH]1
not listed: [2] | [4] | [7] | [18]
inactive: all other assays above

O=Cc1ccccc1[N+](=O)[O-]
not listed: [11] | [13] | [18] | [20]
inactive: all other assays above

CC(=O)CCc1ccc(O)cc1
not listed: [2] | [11] | [13] | [17]
inactive: all other assays above

Reference: PubChem BioAssay (Tox21)
